A selection: hits, their analogues and other compounds. The true share with any hit is near 21%.
Cycloheximide cs: affects cycloheximide protein synthesis inhibition readout, counter-screen; cell reporter, cycloheximide protein synthesis inhibition counterscreen; max response, %; 300,000 compounds, 12% hits; AID 2314; in the data active = max response mostly above about 13%, no sharp cut-off; inactive = mostly below about 14%; note: read at 38.3 µM for the half of the compounds with a filed dose
HCMV inh: human cytomegalovirus inhibition | AID 1259415 | 410,000 compounds, 4.5% hits | HFF cells, HCMV-luciferase reporter, 72 h; stronger effect = lower value | activity change, negative = inhibition, % at 57.5 µM; in the data active = activity change below about -60%; inconclusive = no clear call, values can overlap the other calls; inactive = above about -39%
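Cell-based, HFFs, 1000 cells/well, 16 h 37C; cpds in DMSO + HCMV-luc, MOI 1 PFU/cell; 72 h 37C; OneGlo luminescence after 5 min RT; norm. to buffer vs Salinomycin 10uM.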
Pf growth 48h: inhibits P. falciparum growth in the first generation, 48 h; P. falciparum luciferase growth in erythrocytes, 48 h; Potency, µM (doses to about 28.7 µM), actives largely listed as inhibitors; 310,000 compounds, 5.9% hits; AID 504832
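In quantitative HTS format, infected erythrocytes bearing luciferase-reporter parasites were treated for a single generation at 37 C. Luminescence after adding detection reagent served as the growth measure.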
Shiga toxin inh: inhibitors of Shiga toxin in Vero cells. Vero cells, Shiga toxin protein synthesis inhibition reporter. inhibition, % at 38.7 µM. 290,000 compounds, 9.2% hits. AID 2315; in the data active = inhibition mostly above about 28%, no sharp cut-off; inactive = mostly below about 43%
Pf growth 96h: P. falciparum growth inhibition at 96 hours; Potency, µM (top dose mostly 28.7 µM), hits mostly inhibitors; P. falciparum luciferase reporter growth, 96 h; AID 504834; 320,000 compounds, 6.9% hits
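P. falciparum expressing integrated firefly luciferase grown in erythrocytes (2% hematocrit, 0.05% parasitemia final) with compounds for 96 hours at 37 C, 5% CO2. Growth inhibition read as loss of luminescence after adding luciferase detection reagent.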
HCV inh: inhibitors of hepatitis C virus infection; Huh7.5.1 HCVcc-Cre infection, luciferase reporter, 44 h; Potency, µM (series often up to 41.8 µM), actives largely listed as inhibitors; 340,000 compounds, 3.4% hits; AID 651820
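Reporter virus HCVcc-Cre (~0.5 moi) infects cells exposed to compound; seeding density 1,000 cells/well with 4 h settling beforehand. Luminescence, 15 sec read, taken 44 h post-infection following a 15 min RT substrate incubation.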
Of the large screens only hits and unclear results are named; the others gave an inactive call. Unless noted, calls come from the whole dose curve; as a rule, active = well fitted inhibition curve with a large enough effect; inconclusive = small, poorly fitted or top-dose-only effect, or another doubt; inactive = no such curve, though single readings can be large or run the other way.

Cc1cc(-c2ccccc2)cc(-c2ccccc2)[n+]1CCc1ccccc1	HCMV inh -98, Pf growth 48h 0.47µM, Pf growth 96h 0.52µM, HCV inh inconclusive (no result: Cycloheximide cs, Shiga toxin inh)
Cc1ccc(OCCn2cc(C(=O)C3CCCCC3)c3ccccc32)cc1	HCMV inh -101 (no result: Cycloheximide cs, Pf growth 48h, Shiga toxin inh, Pf growth 96h, HCV inh)
O=C(CN1CCCc2ccccc21)N/N=C/c1ccccc1O	HCMV inh inconclusive, Pf growth 96h inconclusive, HCV inh inconclusive
CC(/C=N/NC(=O)c1cc(-c2cccnc2)nc2c1c(C)nn2-c1ccccc1)=C\c1ccccc1	Pf growth 48h inconclusive, Pf growth 96h 2.9µM, HCV inh inconclusive
Cc1ccc(Cl)cc1NC(=O)Cn1c(=O)oc2cc(S(=O)(=O)N3CCCC3)ccc21	none (no result: Cycloheximide cs, Pf growth 48h, Shiga toxin inh, Pf growth 96h, HCV inh)
O=C(NCc1ccco1)c1nc2c(nnn2Cc2ccccc2Cl)c(=O)[nH]1	HCMV inh -98, Pf growth 48h 9.3µM, HCV inh inconclusive
CCOc1ccc(-c2nnc(SCC(=O)N3CCOCC3)o2)cc1	Cycloheximide cs 24, Shiga toxin inh 69, Pf growth 96h inconclusive
CCOC(=O)Cn1c(=O)oc2cc(S(=O)(=O)Nc3cc(Cl)ccc3OC)ccc21	none (no result: Pf growth 48h)
CN1CCN(CCCNC(=O)CN2C(=O)COc3ccccc32)CC1	none
ClC1(Cl)CC1CSc1nc2ccccc2[nH]1 (configuration not stated)	Cycloheximide cs 42, Pf growth 96h inconclusive
CCOc1ncccc1C(=O)NCc1ccccc1Cl	none
COc1ccc(-c2[nH]ncc2C(=O)NCc2cccc(F)c2)cc1	none (no result: Cycloheximide cs, Pf growth 48h, Shiga toxin inh, Pf growth 96h, HCV inh)
COc1cc2cc(CNc3ccc(C)cc3)c(=O)n(CC(=O)Nc3ccc(F)cc3F)c2cc1OC	none (no result: Cycloheximide cs, Pf growth 48h, Shiga toxin inh, Pf growth 96h, HCV inh)
CCOC(=O)c1[nH]c(C)c(C(=O)OCC(=O)NC(C)c2ccc(F)cc2)c1C (configuration not stated)	Pf growth 48h inconclusive, HCV inh inconclusive (no result: Cycloheximide cs, Shiga toxin inh)
Cc1ccc(NC(=O)N2CCN(c3ccc(Cl)c(Cl)c3)CC2)cc1	HCMV inh -62 (no result: Cycloheximide cs, Pf growth 48h, Shiga toxin inh, Pf growth 96h, HCV inh)
Cc1nn(-c2ccccc2)c(C)c1/C=N\N1CCN(c2ccc(Cl)cc2)CC1	HCMV inh inconclusive, Pf growth 48h 13µM, Pf growth 96h inconclusive
Cc1c(NC(=O)C(C)OC(=O)C23CC4CC(CC(Br)(C4)C2)C3)c(=O)n(-c2ccccc2)n1C (configuration not stated)	none
COc1ccc(OC)c(/C=C2\S/C(=N/NC(=O)c3ccc4ccccc4c3)NC2=O)c1	Pf growth 96h 6.6µM
COc1ccc(NC(=O)C2CCCN2S(=O)(=O)c2cccc3cccnc23)c(OC)c1 (configuration not stated)	Pf growth 96h 10µM
CC(OC(=O)CCN=C1NS(=O)(=O)c2ccccc21)C(=O)Nc1ccc(N(C)C)cc1 (configuration not stated)	Pf growth 96h inconclusive, HCV inh inconclusive (no result: Cycloheximide cs, Shiga toxin inh)
Cc1cc(C)nc(-n2nc(C)c3c2NC(=O)CC3c2cccc(O)c2)n1 (configuration not stated)	none (no result: Cycloheximide cs, Pf growth 48h, Shiga toxin inh, Pf growth 96h, HCV inh)
COc1ccccc1N1CCN(CC(O)COCCOc2ccc(Br)cc2)CC1 (configuration not stated)	HCMV inh inconclusive, Pf growth 96h 13µM, HCV inh inconclusive
CCOc1ccc(NC(=O)CN(C)C(=O)c2cc([N+](=O)[O-])ccc2N2CCOCC2)cc1OCC	Pf growth 48h inconclusive (no result: Cycloheximide cs, Shiga toxin inh)
CCOC(=O)c1ccc(NS(=O)(=O)c2cc3c(cc2C)n(C)c(=O)c(=O)n3C)cc1	none (no result: Cycloheximide cs, Pf growth 48h, Shiga toxin inh, Pf growth 96h, HCV inh)
COc1ccc(-[n+]2c(-c3ccccc3)cc(-c3ccccc3)cc2-c2ccccc2)cc1	HCMV inh -97, Pf growth 48h 0.83µM, Pf growth 96h 0.29µM, HCV inh inconclusive (no result: Cycloheximide cs, Shiga toxin inh)
Cc1cc(-c2ccccc2)cc(=O)[nH]1	none (no result: Cycloheximide cs, Pf growth 48h, Shiga toxin inh, Pf growth 96h)
O=C(Nc1cccc(Cl)c1)C1CCCN1S(=O)(=O)c1cccc2cccnc12 (configuration not stated)	none (no result: Cycloheximide cs, Pf growth 48h, Shiga toxin inh, Pf growth 96h, HCV inh)
CC(=O)N1CC(=O)N2[C@@H](CO)[C@@H](c3ccc(Br)cc3)[C@@H]2C1	none (no result: Cycloheximide cs, Pf growth 48h, Shiga toxin inh, Pf growth 96h, HCV inh)
Cc1nn(-c2ccccc2)c(N2CCCC2)c1/C=N/NC(=O)c1cc(-c2cccnc2)nc2ccccc12	Pf growth 48h 12µM, Pf growth 96h inconclusive, HCV inh 14µM
Cc1ccccc1CSCc1nc2ccccc2[nH]1	Cycloheximide cs 32, Pf growth 48h inconclusive, Shiga toxin inh 39, HCV inh inconclusive
O=C(Nc1cccc(C(F)(F)F)c1)C1CCCN1S(=O)(=O)c1cccc2cccnc12 (configuration not stated)	HCMV inh -93, Pf growth 48h inconclusive, Pf growth 96h 10µM, HCV inh inconclusive
CN(CC1CCN(CCc2cccc(C(F)(F)F)c2)CC1)C(=O)c1ccccc1	Pf growth 96h inconclusive
O=C(NCc1ccco1)C(=O)NCc1ccccc1Cl	Cycloheximide cs 30, Pf growth 96h inconclusive
CCOC(=O)Cn1c(=O)oc2cc(S(=O)(=O)Nc3ccc(N(CC)CC)cc3C)ccc21	HCMV inh -77, Pf growth 96h inconclusive (no result: Pf growth 48h)
OC1(c2cccc(C(F)(F)F)c2)CCN(c2ncnc3c2[nH]c2ccc(F)cc23)CC1	HCMV inh -87, HCV inh 0.71µM
CCCCN(C(=O)C1CC(=O)N(Cc2ccc(C)cc2)C1)c1c(N)n(CCCC)c(=O)[nH]c1=O (configuration not stated)	none (no result: Cycloheximide cs, Shiga toxin inh)
O=c1[nH]c(=S)[nH]c2sccc12	none
CC1CCCN(C(=O)CN(c2ccccc2)S(=O)(=O)c2ccc(F)cc2)C1 (configuration not stated)	Pf growth 48h inconclusive, Pf growth 96h inconclusive (no result: Cycloheximide cs, Shiga toxin inh)
Cc1nc2nncn2c(Nc2ccc(F)cc2)c1C	none (no result: Cycloheximide cs, Pf growth 48h, Shiga toxin inh, Pf growth 96h, HCV inh)
O=C(c1ccc2c(c1)OCO2)C1CCCN(C2CCN(CCc3ccccc3)CC2)C1 (configuration not stated)	Pf growth 48h 2.6µM, HCV inh 3.5µM
CC(C)C[C@@H](CN1CCCC1CN1C(=S)NC[C@@H]1Cc1ccc(O)cc1)N1C[C@H](Cc2ccccc2)N(CC2CCCCCC2)C1=S (some centres not stated)	HCV inh inconclusive (no result: Cycloheximide cs, Pf growth 48h, Shiga toxin inh, Pf growth 96h)
CCOc1ccc(NC(=O)N2CCN(c3ccc(Cl)c(Cl)c3)CC2)cc1	none (no result: Cycloheximide cs, Pf growth 48h, Shiga toxin inh, Pf growth 96h, HCV inh)
O=C1Nc2ccc(Br)cc2C1(O)c1ccccc1 (configuration not stated)	Pf growth 48h 6.6µM, Pf growth 96h inconclusive
CC(O)CNC(=O)C1CCN(Cc2ccc(OCc3ccccc3)cc2)CC1 (configuration not stated)	Cycloheximide cs 37, Shiga toxin inh 130
C[n+]1c(-c2ccccc2)cc(-c2ccc(O)cc2)cc1-c1ccccc1	Pf growth 48h inconclusive, Pf growth 96h 2.1µM
Fc1ccc2[nH]c3c(Cl)ncnc3c2c1	none
CC[C@H](C)[C@H](NC(=O)[C@H](Cc1ccc(O)cc1)NC(=O)[C@@H](NC(=O)[C@H](CCCNC(=N)N)NC(=O)[C@@H](N)CC(=O)O)C(C)C)C(=O)N[C@@H](Cc1cnc[nH]1)C(=O)N1CCC[C@H]1C(=O)N[C@@H](Cc1ccccc1)C(=O)N[C@@H](Cc1cnc[nH]1)C(=O)N[C@@H](CC(C)C)C(=O)N[C@@H](CC(C)C)C(=O)N[C@H](C(=O)N[C@@H](Cc1ccc(O)cc1)C(=O)N[C@@H](CO)C(=O)O)C(C)C	none (no result: HCMV inh, Pf growth 48h, Pf growth 96h, HCV inh)
Cc1cc(C)cc(NC(=O)c2ccc3c(c2)nnn3C2CCCC2)c1	none (no result: Cycloheximide cs, Pf growth 48h, Shiga toxin inh, Pf growth 96h, HCV inh)
COC(=O)c1ccccc1NC(=S)NC(=O)c1ccc(C)cc1	none
COc1ccc(-c2cc(-c3ccccc3)nc(N3CCCC3)n2)cc1OC	Pf growth 48h 9.3µM, HCV inh 3.5µM
CC(C)C(OC(=O)/C=C/c1ccc2c(c1)OCO2)C(=O)NC(N)=O (configuration not stated)	none
COc1ccc(SCC(=O)c2cc(C)c(OC(=S)N(C)C)c(C)c2)cc1	Cycloheximide cs 48, Pf growth 48h inconclusive, HCV inh inconclusive (no result: Pf growth 96h)
CC(C)C[C@@H](CN1CCCC1CN1C(=S)NC[C@@H]1Cc1ccc(O)cc1)N1C[C@H](Cc2ccc(O)cc2)N(CC2CCCCCC2)C1=S (some centres not stated)	HCMV inh -90, HCV inh inconclusive (no result: Cycloheximide cs, Pf growth 48h, Shiga toxin inh, Pf growth 96h)
